# Source: PubChem BioAssay
# hgDAF12 agonist: agonists of H. glycines DAF-12 nuclear receptor; activation, % at 6.8 µM; 370,000 tested, 1.8% active; HEK293 GAL4-hgDAF12 UAS-luciferase reporter, agonist luminescence; normalized to butyrate control;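 active means activation above a cutoff set at the mean of all screened compounds plus 3 SD, cut at about 10% in these data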;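 further: 0% = DMSO wells and 100% = sodium butyrate wells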
# DAX1 inh-1: blocks DAX1 repression of SF-1 activated StAR promoter. HEK293T StAR-luciferase reporter, SF-1/DAX-1 repression relief. AID 652010. inhibition, % at 6.8 µM. 370,000 tested, 1.1% active;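 active means inhibition above the mean over all tested compounds plus 3 SD, cut at about 3.6% in these data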;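 further: 0% = DAX-1 cells with DMSO and 100% = cells lacking DAX-1 with DMSO; higher inhibition means more luminescence from relief of DAX-1 repression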
# NR1D1 modulator: Rev-erb alpha (human) modulation; P20393; Rev-erbα–FITC-DNA binding, fluorescence polarization, 90 min; activity, % at 10 µM; 370,000 tested, 0.79% active;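 active means activity above about 14%, limit read from the data; passing the limit was not always enough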;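 further: 0% = DMSO wells with 35 nM protein and 100% = DMSO wells with 750 nM protein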
# DAX1 inh-2: NR0B1 (DAX1) inhibition. P51843. HEK293 Gal4-DAX1 luciferase reporter, luminescence. inhibition, % at 6.75 µM. 340,000 tested, 0.99% active. AID 504766;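 active means inhibition above the mean over all tested compounds plus 3 SD, cut at about 4.2% in these data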;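 further: 0% = DAX1-transfected cells with DMSO and 100% = empty-vector control cells with DMSO; inhibition shows as a rise in luminescence from relieved DAX1 repression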
# Target sequence (P51843 207-470 limits assumed): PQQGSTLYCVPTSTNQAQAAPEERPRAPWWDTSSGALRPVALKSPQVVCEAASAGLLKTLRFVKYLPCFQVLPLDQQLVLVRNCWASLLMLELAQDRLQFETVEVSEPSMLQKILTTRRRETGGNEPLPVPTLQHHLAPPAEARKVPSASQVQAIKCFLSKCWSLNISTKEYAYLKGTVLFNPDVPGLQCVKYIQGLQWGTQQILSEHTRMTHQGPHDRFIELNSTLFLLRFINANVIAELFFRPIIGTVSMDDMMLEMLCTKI
# hcDAF12 agonist: activates DAF-12 receptor from parasite H. contortus; HEK293 hcDAF-12 lit1-tk-luc reporter, luminescence; 0% DMSO, 100% Δ7-dafachronic acid; activation, % at 6.8 µM; 370,000 tested, 1.4% active; AID 652067;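 active means activation above the mean of all tested compounds plus 3 SD, cut at about 5.5% in these data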;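 further: 100% = response to 3 µM Δ7-dafachronic acid high control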
# ssDAF-12 act: S. stercoralis DAF-12 activation, primary screen. HEK293 ssDAF-12/GRIP1 lit1-tk-luc reporter, luminescence; % of 3 µM dafachronic acid response. activation, % at 6.8 µM. 370,000 tested, 1% active. AID 652126;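 active means activation above the mean over all tested compounds plus 3 SD, cut at about 0.9% in these data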;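 further: 0% = DMSO-only wells and 100% = 3 µM delta7-dafachronic acid wells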
# NR1D1 mod conf: confirmation of modulators of human Rev-erb alpha DNA binding | shares compounds with NR1D1 modulator | Rev-erb alpha FITC-DNA binding, fluorescence polarization, 90 min | activation, % at 25 µM | 3,000 tested, 61% active;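 active means activation at or above a set limit, or at least 3 SD above the negative control mean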;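 further: 0% = 35 nM protein with DMSO and 100% = 750 nM protein high control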
# RORg counter: RORgamma DNA-binding activity, dose-response counter-screen | IC50, µM | AID 1259320 | 910 tested, 8% active | purified RORgamma protein-FITC-DNA binding, fluorescence polarization | shares compounds with NR1D1 modulator;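 active means Compounds whose fitted half-maximal concentration for disrupting protein-DNA binding is below 10 micromolar; the record names Rev-erb in its text, so the target is in doubt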
# * hit, by the source's call; i = inactive; . = no result shown. Hits are enriched below; roughly 4.8% of the tested compounds scored in any of these assays.
SMILES,hgDAF12 agonist,DAX1 inh-1,NR1D1 modulator,DAX1 inh-2,hcDAF12 agonist,ssDAF-12 act,NR1D1 mod conf,others
Nc1nccc(-c2cccs2)n1,-1,0,3,-1,1,-2,.,
Cc1cc(C)n2c(SCc3ccc(C#N)cc3)nnc2n1,-3,-1,-6,0,0,-1,.,
COC(=O)c1cc2c(c3c4cc(OC)ccc4n(S(=O)(=O)c4cccc(C)c4)c13)C(=O)N(Cc1ccc(C(F)(F)F)cc1)C2,1,0,18*,.,2,-1,8,
Cn1nc2c3ccccc3n(Cc3ccccc3)c2nc1=S,4,0,30*,2,1,-2,23*,
CCOc1ccc2c(c1)nc(SCC(=O)c1ccc(Br)s1)n2C,1,-2,25*,-3,-1,-2,14,
Cc1cc2cc(C#N)c(SCC(=O)Nc3nonc3C)nc2cc1C,0,0,20*,-1,2,-2,33*,RORg counter=i
Cn1nc(C(=O)OCC(=O)NCc2ccc(Cl)cc2Cl)c2ccccc2c1=O,0,-2,18*,-1,-2,0,20*,
FC(F)(F)Oc1cccc(Cn2ccc3ccc(-c4ccc5ccn(Cc6ccccc6)c5c4)cc32)c1,1,0,-1,.,1,-1,.,
CC(=O)CC[C@H]1CC[C@]2(CCCN(S(=O)(=O)C3CCCCC3)C2)O1,-3,-1,3,.,0,-1,.,
Cc1ccc(-c2cc(C(=O)Nc3cc(C)ccc3O)no2)cc1,2,-1,0,1,0,-1,.,
NC(=O)C1CCN(c2nc(-c3ccc(OCc4ccccc4)cc3)cs2)CC1,4,.,-1,.,-3,-2,.,
CCOC(=O)c1sc(NC(=O)C(C)C)c(C#N)c1C,-3,0,47*,-1,-1,-2,26*,
CC(C)CCNC(=O)c1cc2c(=O)[nH]c3ccccc3c2s1,3,0,30*,0,0,-1,22*,
COc1cccc(C(=O)N/N=c2/oc3ccccc3cc2C(N)=O)c1,1,0,14*,0,1,-1,0,
COC(=O)C1=C(C)N(Cc2ccc(C(F)(F)F)cc2)C(=NCc2ccccc2)NC1c1ccc(C(F)(F)F)cc1 (stereo not drawn),2,1,-4,.,2,-1,.,
O=C1c2ccccc2NC2(CCCC2)N1N=C1CCCC1,7,1,-4,3,4,-1,.,
COc1ccc2c(c1)CNC2CS(=O)(=O)NCc1ccc(F)cc1 (stereo not drawn),2,-1,3,.,2,0,.,
COc1cc2oc(=O)cc(-c3ccc(-c4ccc(CO)cc4)cc3)c2c(OC)c1OC,0,-1,30*,-2,-2,-2,28*,RORg counter=>40
COc1ccc(-c2c(C)sc(NC(=O)c3ccnn3C)c2C#N)cc1,-1,-1,47*,0,-2,-1,27*,
Cc1cc(-c2nc3cccnc3s2)ccc1NS(=O)(=O)c1ccc2c(c1)OCCO2,2,0,25*,1,3,1,-4,
Oc1ccc(N=Nc2ccccc2C(F)(F)F)c2cccnc12,0,0,23*,-1,0,-1,5,
CCOC(=O)COc1c(Cl)cc(C2NC(=S)NC(c3ccccc3)=C2C(C)=O)cc1OCC (stereo not drawn),2,0,34*,-1,1,0,31*,RORg counter=>40
O=C(NCc1ccccn1)c1ccc(Cl)c(S(=O)(=O)N2CCCCC2)c1,-5,0,3,0,-3,0,.,
O=C(NCCc1ccc(Cl)cc1)c1ccc2c(c1)ncn2C1CCCCC1,-1,-1,-6,.,-3,-1,.,
COc1ccc(OC)c(C(=O)CSc2nc3c(c(=O)n(C)c(=O)n3C)n2C(C)C)c1,0,-1,37*,0,2,-1,5,
SMILES,hgDAF12 agonist,DAX1 inh-1,NR1D1 modulator,DAX1 inh-2,hcDAF12 agonist,ssDAF-12 act,NR1D1 mod conf,others
COc1ccc(-c2cc(-c3ccc(Br)cc3)nc3ncnn23)cc1OC,-1,0,25*,1,-2,-2,8,
O=C(NC(CC(=O)N1CCN(c2ccccc2)CC1)c1ccccc1)c1ccccc1 (stereo not drawn),-2,-1,5,2,-2,-2,.,
CCOc1ccc(/C=C2\NCCc3cc(OCC)c(OCC)cc32)cc1OCC,0,-4,-9,.,-4,-2,.,
O=C1CC(Sc2ncccn2)C(=O)N1c1ccccc1C(F)(F)F (stereo not drawn),-1,-1,5,-1,0,-1,.,
CCOC(=O)c1c(C)nc2sc3c(=O)n(-c4ccc(OC)cc4)cnc3c2c1-c1ccc(OC)cc1,4,0,35*,0,0,-1,-14,
CCC(C)NC(=O)CNc1nnnn1-c1ccccc1 (stereo not drawn),-2,0,-2,.,-3,-2,.,
COC(=O)c1ccc(N/C=C/C(=O)c2ccc(OC)c(OC)c2)cc1,0,0,23*,1,-1,-2,12,
C[C@@H]1ON(C)[C@H]2C[C@H]3c4cc(Br)ccc4CCN3C[C@@H]12,-3,1,0,.,0,-1,.,
O=C(Nc1cc([N+](=O)[O-])ccc1O)NC1CCS(=O)(=O)C1 (stereo not drawn),1,-1,16*,1,0,-1,15*,
Nc1nc(-c2cccs2)c(CC(=O)O)s1,-2,0,3,-1,0,-1,.,
Cc1nc2sc3c(c2c(=O)n1N)CCC3,1,2,4,1,-1,-2,.,
CC1CC(C)CN(S(=O)(=O)c2ccc3c(c2)n(C)c(=O)c(=O)n3C)C1 (stereo not drawn),-1,0,66*,0,-1,-2,0,
COC(=O)c1cccc(Cn2ccc3ccc(-c4ccc5ccn(C(=O)c6ccccc6OC)c5c4)cc32)c1,-1,0,34*,.,-1,-1,58*,RORg counter=i
COc1cc(NC(=O)C2CCCN(S(=O)(=O)c3ccc(C)c(C)c3)C2)cc(OC)c1 (stereo not drawn),4,0,-6,.,-4,-2,.,
N#CCC[C@H]1CC[C@]2(CCCN(C(=O)c3ccccc3)C2)O1,4,0,1,.,1,-1,.,
COc1ccc(C(=O)COC(=O)c2cc(S(=O)(=O)N3CCCCC3)ccc2N2CCOCC2)c(OC)c1,1,0,18*,0,1,-1,12,
COc1cc(C(=O)Nc2sc3c(c2C(=O)NCc2ccco2)CCCC3)cc(OC)c1OC,0,-1,27*,0,-2,-1,3,
